From the supplement of paper PMC6555819

Experiments:
Experiment in all cases: PBM binding z-score (relative to random genomic background probes); higher = stronger binding; sequences stand for … in GC…GCGATTGACAGCGTAGAATGAAGG
[1] = test system: FXR:RXRa (NR concentration 270 nM, RXRa partner concentration 90 nM)
In short: (§1)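 For binding z-scores, the reference was random background probes on custom Agilent 4×180K protein-binding microarrays. These arrays were incubated 1 h with ligand-free nuclear receptor dimers in PBS pH 7.4, 2% milk, 0.02% Triton X-100, 1 mM DTT, 0.2 mg/mL BSA and 0.4 mg/ml salmon testes DNA. Fluorescence was scanned after antibody detection of each partner (one per run) and regression-normalized.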

[2] = test system: LXRa:RXRa (NR concentration 270 nM, RXRa partner concentration 90 nM)
In short: as §1

[3] = test system: LXRa homodimer (NR concentration 270 nM)
In short: as §1

[4] = test system: LXRb:RXRa (NR concentration 270 nM, RXRa partner concentration 90 nM)
In short: as §1

[5] = test system: LXRb homodimer (NR concentration 270 nM)
In short: as §1

[6] = test system: PPARa:RXRa (NR concentration 270 nM, RXRa partner concentration 90 nM)
In short: as §1

[7] = test system: PPARg:RXRa (NR concentration 180 nM, RXRa partner concentration 90 nM)
In short: as §1

[8] = test system: PPARg:RXRa 270nM:90nM, anti-RXR (NR concentration 270 nM, RXRa partner concentration 90 nM)
In short: as §1

[9] = test system: PPARg:RXRa 30nM:10nM, anti-RXR (NR concentration 30 nM, RXRa partner concentration 10 nM)
In short: as §1

[10] = test system: PPARg:RXRa 90nM:30nM, anti-RXR (NR concentration 90 nM, RXRa partner concentration 30 nM)
In short: as §1

[11] = test system: PPARg:RXRa DBDmut IVT, anti-RXR (DBD mutation: RXRa K156A/R161A, NR concentration 270 nM, RXRa partner concentration 90 nM)
In short: as §1

[12] = test system: PPARg:RXRa IVT, anti-PPARg (NR concentration 270 nM, RXRa partner concentration 90 nM)
In short: as §1

[13] = test system: PPARg DBDmut:RXRa IVT, anti-PPARg (DBD mutation: PPARg1 K132A/R137A, NR concentration 270 nM, RXRa partner concentration 90 nM)
In short: as §1

[14] = test system: PPARg DBDmut IVT, anti-PPARg (DBD mutation: PPARg1 K132A/R137A, NR concentration 270 nM)
In short: as §1

[15] = test system: PPARg homodimer (NR concentration 180 nM)
In short: as §1

[16] = test system: PXR homodimer (NR concentration 270 nM)
In short: as §1

[17] = test system: RARa:RXR (NR concentration 270 nM, RXRa partner concentration 90 nM)
In short: as §1

[18] = test system: RARa homodimer (NR concentration 270 nM)
In short: as §1

[19] = test system: RARb:RXRa (NR concentration 270 nM, RXRa partner concentration 90 nM)
In short: as §1

Sequence	PBM binding z-score [1]	PBM binding z-score [2]	PBM binding z-score [3]	PBM binding z-score [4]	PBM binding z-score [5]	PBM binding z-score [6]	PBM binding z-score [7]	PBM binding z-score [8]	PBM binding z-score [9]	PBM binding z-score [10]	PBM binding z-score [11]	PBM binding z-score [12]	PBM binding z-score [13]	PBM binding z-score [14]	PBM binding z-score [15]	PBM binding z-score [16]	PBM binding z-score [17]	PBM binding z-score [18]	PBM binding z-score [19]
CCTAGTTGGTCAAGGTAACACACGCTATAGGTAC	0.638	0.459	0.594	0.713	0.295	0.749	1.08	1.32	0.57	0.891	1.65	1.92	0.633	0.573	1.25	0.51	0.946	1.13	1.26
CTTTACGGGTCAAGGTTATAGCACGGGTGGTACG	5.72	4.66	1.01	3.35	0.665	5.26	5.26	5.41	2.59	4.51	3.74	4.39	1.72	1.23	2.84	0.731	4.6	0.604	4.17
CAAGCTAGGTCAAAGGTCAAAGTCGAGCCAACCA	8.68	7.38	5.19	7.27	2.73	7.38	12.9	10.7	12	12	5.45	6.94	1.27	-0.285	5.21	1.5	9.03	2.23	6.05
ACTATCAGGCCAAGGGTCACTCAAGATTAGTCCG	2.77	3.13	0.488	2.87	0.938	4.54	7.66	7.12	6.22	7.87	1.26	3.82	0.909	0.584	3.28	0.337	4.42	1.45	3.72
ATCGAAAGGTCGAAGGTGAGTCTACCCACCCGAA	4.39	3.59	-0.0971	2.87	0.861	4.78	4.36	5.19	2.51	4.21	0.133	2.34	0.449	0.43	1.56	0.264	4.57	-0.143	3.74
TAGCCAAGGTCAGATCGGGCCAGTATACGCTATA	5.26	3.12	-0.0844	2.55	0.145	3.85	1.88	2.35	0.514	1.53	0.246	1.81	0.476	-0.254	1.38	-0.349	2.61	-0.193	4.3
ATATGTAGGTTACATCGGGGTCATTCAGGCTATG	4.88	5.89	3.8	4.91	1.46	5.71	7.19	6.35	4.23	5.65	7.87	7.63	3.44	3.24	3.92	10.3	7	1.93	3.25
ATATGGAGGTTAGCTGGGGTCATTCAGACTAGGC	5.58	6.45	4.02	5.67	1.51	5.04	3.15	3.77	1.68	2.72	2.62	2.93	1.36	1.19	2.73	5.39	5.62	1.8	3.66
ATCGAAAGGGCGTGAGGTGAGTATACAGAAAGGC	0.437	0.45	-0.364	0.429	-0.169	1.36	0.822	0.778	0.328	0.452	-0.47	1.02	0.673	0.814	0.257	0.256	1.08	0.276	1.89
ATATGTAGGTCAGCTGGGGTCATTCAGACTAGGC	6.69	6.41	5.01	5.39	1.51	6.15	9	7.13	5.31	7.16	8.08	8.21	5.33	2.2	4.29	5.2	6.74	1.6	4.57
ATACCAAGGTCATCGTGAGGTCGTTGATACTAAC	7.59	6.05	4.44	5.33	1.71	5.74	6.03	5.6	2.72	4.27	2.34	4.3	2.33	1.42	4.01	5.81	6	1.56	5.36
CCTTACGGGCCACGAGGTTATAGCACGACGAGCG	0.333	0.406	-0.158	0.202	-0.806	1.44	1.29	0.67	-0.315	0.471	0.97	1.16	-0.462	-1.1	0.126	-0.12	1.06	-0.0676	1.15
CGTCTAAGGTCAAAGGTCAGTGAAGAGATGACGG	8.79	7.27	4.41	6.95	2.67	7.45	11	8.6	8.75	10.3	4.71	5.84	0.729	0.828	5.87	2.61	8.98	4	6.07
CGTCAACGTTCAACTAAGGTAACGTAAAGCACGC	0.828	0.246	0.102	0.277	0.346	0.566	0.682	0.178	-0.166	-0.0957	-0.0681	0.225	0.181	-0.155	0.349	-0.0969	2.07	0.331	0.991
CCTTACGGGTCAAGGTTATCGCACGGGTGGTACG	6.04	3.62	0.367	2.95	0.18	5.07	4.85	5.31	2.29	3.7	2.42	3.71	0.643	-0.085	2.19	0.106	4.53	0.512	4.2
